# From PubChem BioAssay (NCI)
# Compounds without any hit were thinned out: in the full panel of roughly 83,000, 20% have a hit.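 Negative percent growth values reflect cell death: -40 means 40% of the cells present at the start died, and -100 means all died.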 Unmarked numbers belong to inactive results. The source made the active and inactive calls. How the source made its calls: active means growth percent below 10; inactive means the rest.
# Test system: MDA-MB-468 breast
# Experiment: NCI-60 one-dose screen, 48 h (100 = growth as untreated, 0 = no growth, -100 = all killed)
# Conditions: 10 µM unless noted
row,SMILES,growth
1,O=[N+]([O-])c1ccc(SSc2ccc([N+](=O)[O-])cc2Cl)c(Cl)c1,74.6%
2,Cc1ccc(S(=O)(=O)NCCNc2nccc(-c3c(-c4cccc(N)c4)nc4sccn34)n2)cc1,63.2%
3,COC(=O)[C@H]1[C@H](OC)[C@@H](OC(=O)/C=C/c2ccncc2)CC2CN3CCc4c([nH]c5cc(OC)ccc45)[C@@H]3C[C@@H]21 (stereo not given in full),53.6%
4,O=C1/C=C/[C@@H](O)[C@@H]2C[C@@H](O)C[C@H]2/C=C/CCCCO1,-36.1% (active)
5,Cc1nc(Nc2nc3ccccc3o2)nc(-c2cccc([N+](=O)[O-])c2)c1C(=O)Nc1ccc(F)c(Cl)c1,-2.01% (active)
6,Cc1ccc(NC(=O)Cc2ccc(/C=C/C(=O)c3ncc[nH]3)cc2)cc1,-0.436% (active)
7,O=C1OCC2=C1C(c1ccc(Cl)c(Cl)c1)c1cc3c(cc1N2CCO)OCCO3 (stereo not given),23.5%
8,C1CN(SSN2CCOCC2)CCO1,-66.4% [100 µM] (active)
9,CCC(=O)Nc1ccc(-c2nc(-c3cccc(O)c3)c(-c3ccnc(Br)c3)[nH]2)cc1,30.5%
10,CC1(C)CC[C@]2(C(=O)O)CC[C@]3(C)C(=CC[C@@H]4[C@@]5(C)CC/C(=N\OCCC#N)C(C)(C)[C@@H]5CC[C@]43C)[C@@H]2C1,106%
11,O=C1C2=C(CCN(Cc3ccccc3)C2)N2CCN=C2N1Cc1ccc(C(F)(F)F)cc1,8.96% (active)
12,COc1ccc(-c2cn[nH]c2-c2cc(OC)c(OC)c(OC)c2)cc1OCc1ccccc1,-5.94% (active)
13,OC(CBr)CCBr (stereo not given),97.4%
14,N#Cc1c(-c2ccc(Cl)cc2)nc(SCC(=O)NC2=NN=C(c3ccccc3)CS2)[nH]c1=O,47.7%
15,Clc1cc(Cl)cc(Nc2ccc3c(OCCCN4CCOCC4)cccc3n2)c1,20.6%
16,CCc1ccc(CCCC(=O)O)cc1,107%
17,O=C(CC(=O)C(F)(F)C(F)(F)C(F)(F)F)c1cc2ccccc2o1,112%
18,COc1ccc(-c2nn(-c3cccc(NC(=O)Nc4ccccc4)c3)cc2-c2ccncc2)cc1Cl,29.4%
19,COc1cc(NC(N)=NCCC(C)(C)Oc2ccc(C(F)(F)F)cc2)ncc1C#N,-84.4% (active)
20,O=C1Nc2cc(-c3ccc(NS(=O)(=O)c4ccccc4)cc3)ccc2/C1=C/c1ccc[nH]1,-7.8% (active)

row,SMILES,growth
1,O=CN1N=C(c2ccc(Nc3ccnc4cc(Cl)ccc34)cc2)CC1c1ccc(Cl)cc1 (stereo not given),-0.669% (active)
2,O=[N+]([O-])c1ccc(N=Nc2c(O)c(N=Nc3cc([N+](=O)[O-])cc([N+](=O)[O-])c3O)cc(N=Nc3cc(S(=O)(=O)O)cc4cc(S(=O)(=O)O)cc(O)c34)c2O)cc1,100%
3,COc1ccc(C(O)(c2ccccc2)C(C(=O)O)c2ccccc2)cc1 (stereo not given),110%
4,CC(C)(C)CC(C)(C)Nc1c(-c2c(O)c3ccccc3oc2=O)nc2sccn12,86.6%
5,O=C1CNC(c2ccccc2)C(c2ccccc2)N1 (stereo not given),93.1%
6,Fc1ccc(CNc2c3ccccc3nc3ccccc23)cc1,11.5%
7,CNC(=O)c1cc(Oc2ccc3c(c2)sc2nc(-c4ccc(NC(=O)Nc5ccc(Cl)c(C(F)(F)F)c5)cc4)cn23)ccn1,93.9%
8,CCNC(=O)Oc1ccc(/C(=C(/C)c2ccccc2)c2ccc(OCCN3CCCC3)cc2)cc1,80.3%
9,C=C1C(=O)O[C@H]2[C@H]1CC/C(CNC(=O)C(C)c1ccc(CC(C)C)cc1)=C\CC[C@@]1(C)O[C@@H]21 (stereo not given in full),-23.5% (active)
10,O=c1ccc2ccc(OCCN3CCCCC3)cc2o1,105%
11,COC(=O)Cc1cc(COC(C)=O)ccc1C,108%
12,CC(C)(C)NCCC(O)c1cc(C(F)(F)F)nc2c(C(F)(F)F)cccc12 (stereo not given),70.9%
13,C=C1CC[C@@H]2[C@]3(C)COC(c4ccccc4)O[C@@H]3CC[C@@]2(C)[C@@H]1C/C=C1/C(=O)OC[C@H]1O (stereo not given in full),91.4%
14,CC1OC2CC(=O)OC2C2=C1C(=O)c1c(O)cccc1C2=O (stereo not given),-73.4% (active)
15,Cc1ccc(NC(=O)CCl)cc1Cl,108%
16,COc1ccc(C(=O)c2cc(C)c(OC)c(C)c2)cc1OC(=O)CCl,37.7%
17,N#Cc1c(-c2cccc(Cl)c2)cc(-c2cccnc2)[nH]c1=O,49.3%
18,CC[C@@H]1NC(=O)[C@H]([C@H](O)[C@H](C)C/C=C/c2ccc(CN3C(=O)CCCC3=O)cc2)N(C)C(=O)[C@H](C(C)C)N(C)C(=O)[C@H](CC(C)C)N(C)C(=O)[C@H](CC(C)C)N(C)C(=O)[C@@H](C)NC(=O)[C@H](C)NC(=O)[C@H](CC(C)C)N(C)C(=O)[C@H](C(C)C)NC(=O)[C@H](CC(C)C)N(C)C(=O)CN(C)C1=O,13.4%
19,Fc1ccc(Oc2ccc(Nc3ncnc4onc(-c5ccccc5)c34)cc2)cc1,101%
20,COc1ccc(-c2ccc3c4c(cccc24)C(=O)N(N2C(=O)c4cccc5cccc(c45)C2=O)C3=O)cc1,96.5%
